In the experiment the target is CD276, Q5ZPR3.

Unmarked numbers belong to inactive results. How the calls were made is not given here.

38 molecules from publication PMC13494018 can be followed below.

CD276, Q5ZPR3, sequence (Q5ZPR3 whole entry): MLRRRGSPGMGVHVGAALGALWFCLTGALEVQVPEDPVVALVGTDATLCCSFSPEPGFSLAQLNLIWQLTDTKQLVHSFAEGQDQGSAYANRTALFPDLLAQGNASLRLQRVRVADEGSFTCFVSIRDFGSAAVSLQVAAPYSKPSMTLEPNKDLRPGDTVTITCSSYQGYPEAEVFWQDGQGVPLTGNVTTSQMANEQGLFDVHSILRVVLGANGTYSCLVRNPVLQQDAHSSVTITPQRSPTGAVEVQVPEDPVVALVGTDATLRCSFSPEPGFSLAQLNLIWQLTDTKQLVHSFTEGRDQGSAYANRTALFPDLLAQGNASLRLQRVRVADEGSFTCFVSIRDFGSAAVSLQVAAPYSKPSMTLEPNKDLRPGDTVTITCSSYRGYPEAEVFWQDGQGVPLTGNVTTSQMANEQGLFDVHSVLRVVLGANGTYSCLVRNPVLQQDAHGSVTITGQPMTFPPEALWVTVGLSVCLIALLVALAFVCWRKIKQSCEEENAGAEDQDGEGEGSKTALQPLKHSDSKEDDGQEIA

B1: design_619_5728adc2-0aea-404f-92dd-a4575c53f550_2329_dldesign_0_cycle1_af2pred (protein)
chain: SALTKKIEEKATKLVEEAAKTTPEEARKLATEALEIAKQSPEALSALAVELLKAAAKATPEVAAVLREVAAQAMRTAIEIARA
For the molecule B1, the “binding in a display sort” value is “binds (active)”.

B2: design_619_5728adc2-0aea-404f-92dd-a4575c53f550_2492_dldesign_0_cycle1_af2pred (protein)
chain: AIADEIIALARAAAEAADPEESTRLMREAAELAVEKFPELTPEEANAVIGEFLEAAARASPEAAVIATRAAARLGAQLAA
For B2, the “binding in a display sort” value is “not found”.

B3: design_619_5728adc2-0aea-404f-92dd-a4575c53f550_2359_dldesign_0_cycle1_af2pred (protein)
chain: SQAQGELLEAVKYASKAMKLDPALAPQLQQAINLLVRAIVLLAQGDEAQAAEEAKKAAKLFEEAAKKASPEAAKELKKAAKEAEKAI
On to B3, for which the “binding in a display sort” value was “not found”.

B4: design_620_fbd04095-bef7-46a9-992d-f2cb8915922f_1750_dldesign_0_cycle1_af2pred (protein)
chain: DPAKELARRVVEANLKQLKKLLEEAGKASTEEGKKLAKEAIEKVEKLKKEALASSAAEATALTVKAIEEASKALREIKKLK
B4: the “binding in a display sort” value is “not found”.

B5: design_620_fbd04095-bef7-46a9-992d-f2cb8915922f_187_dldesign_0_cycle1_af2pred (protein)
chain: GEARRQFAEDTAAAAKQAAALYAADPEKAQQVKDAADKAVAAAESGEDAQLAGLSAIKVYQALVEAQKAA
B5: the “binding in a display sort” value is “not found”.

B6: design_620_fbd04095-bef7-46a9-992d-f2cb8915922f_36_dldesign_0_cycle1_af2pred (protein)
chain: AAEEALKKLKELAEKTKKVAEEAGKVNPALAPEADFLSALAEAALNYAKKNAASPDFEKIAKKQLEQIKKALERAEKLLKEAKAQAA
With B6, the “binding in a display sort” value is “not found”.

B7: design_620_fbd04095-bef7-46a9-992d-f2cb8915922f_868_dldesign_0_cycle1_af2pred (protein)
chain: MEEERREELRRKAEEYIAQAEALAAQTSPSAQLLVSNLARQARRLAEAGDYEGALEVARAALEGAQAMAAQQ
In the case of B7, the “binding in a display sort” value is “not found”.

B8: design_620_fbd04095-bef7-46a9-992d-f2cb8915922f_119_dldesign_0_cycle1_af2pred (protein)
chain: REAAAEELRRLAEEARRLGEAGTPEVRSMARMMATAMEVIARGGNVELALEALRAAAAGIANDGKFGAEMEELARRAEEAVR
B8: the “binding in a display sort” value was “not found”.

B9: design_620_fbd04095-bef7-46a9-992d-f2cb8915922f_846_dldesign_0_cycle1_af2pred (protein)
chain: AADALAGAKAALNTIKAAETNAKKLDAAGAEAQYKLAKVALESAKVHAAKLGEEGKKIAEEAKKALAATKAVAEAKKAA
For B9, the “binding in a display sort” value was “not found”.

B10: design_620_fbd04095-bef7-46a9-992d-f2cb8915922f_946_dldesign_0_cycle1_af2pred (protein)
chain: AAALEAARRVAYGQMVLGKMKADEGLKKAESGEDLEGGIKMAEEGLKLAKEYAEYDPVKGGAAAKEIGAKLKKMKELAKKAK
For B10, the “binding in a display sort” value is “not found”.

B11: design_620_fbd04095-bef7-46a9-992d-f2cb8915922f_936_dldesign_0_cycle1_af2pred (protein)
chain: LTPLEKAEAAKAKADKLYEAAQKATKAEAASLYGEAAVEYAKAAAYYLRAGDAAAAAAAQANLKTAVAKSQALVAA
For B11, the “binding in a display sort” value was “not found”.

B12: design_619_5728adc2-0aea-404f-92dd-a4575c53f550_1976_dldesign_0_cycle1_af2pred (protein)
chain: SPALLAARKAITETAAATINALTDPAAANLVGRAMIQGLQLAQQGEAAGAHAAAAVAALALVEAAAAAARALDAAAA
For B12, the “binding in a display sort” value is “not found”.

B13: design_620_fbd04095-bef7-46a9-992d-f2cb8915922f_1411_dldesign_0_cycle1_af2pred (protein)
chain: DELTKLAQEAADAAVRAMEAGRYLPLEEANALINEVIKLYQKASEAAVAGKLEEAKKYAKEAKAKAKEIEELAEKRRA
Regarding B13, the “binding in a display sort” value is “not found”.

B14: design_620_fbd04095-bef7-46a9-992d-f2cb8915922f_1739_dldesign_0_cycle1_af2pred (protein)
chain: AEAAELLAQLQAATAAAQAAAAAGDAAAANAHLAQAVELASQIHRVGDAAQRAQANQLLAQASRAAIAANAAAAA
As for B14, the “binding in a display sort” value was “not found”.

B15: design_620_fbd04095-bef7-46a9-992d-f2cb8915922f_548_dldesign_0_cycle1_af2pred (protein)
chain: MNASERVIARAEAIIAEAAALGAAHPAMAGETAAIQALARSAARMARSGEHIEDAEKAVEVAEAMLAATAARAAALAA
With B15, the “binding in a display sort” value was “not found”.

B16: design_620_fbd04095-bef7-46a9-992d-f2cb8915922f_1915_dldesign_0_cycle1_af2pred (protein)
chain: NEDLKKAAELAKKAAQLAPQPEAAEVAAKAAEAAEKAVGPELGNYALALATLPPAARALGMSNLATSLEKLV
For the molecule B16, the “binding in a display sort” value is “not found”.

B17: design_620_fbd04095-bef7-46a9-992d-f2cb8915922f_839_dldesign_0_cycle1_af2pred (protein)
chain: MSWSEKAAEAAIKRLKELAKKAVSEGGKYAELAAAAARNAALLSYAAGPEMAKKAIKVFKEAAKLYPELAPAMEQAIALIESLL
As to B17, the “binding in a display sort” value is “not found”.

B18: design_620_fbd04095-bef7-46a9-992d-f2cb8915922f_1742_dldesign_0_cycle1_af2pred (protein)
chain: AAAVATAAAQAFLAQAEKNLAAAKAALKAGDYEAAIKHAQAAIGSAQSAKLAAQSAGDAALAAQADKVIAEAKKVLAEAEKALKEA
Turning to B18, the “binding in a display sort” value was “not found”.

B19: design_620_fbd04095-bef7-46a9-992d-f2cb8915922f_687_dldesign_0_cycle1_af2pred (protein)
chain: ATAAEAAALRDAGVAAANSAAAAAKAGNTTAAGELLTEAVKLAAQLAALGDEAGAAEVRAAIAASSKTIIAAQAA
For the molecule B19, the “binding in a display sort” value is “not found”.

B20: design_620_fbd04095-bef7-46a9-992d-f2cb8915922f_814_dldesign_0_cycle1_af2pred (protein)
chain: SALSIAQLAASTQAVMKRAAKEVKGELAKKIKEAAKLAATGEKAKEAAALLKEAAKEAPEELKPLVASAAKHAELLVAAS
B20: the “binding in a display sort” value is “not found”.

B21: design_620_fbd04095-bef7-46a9-992d-f2cb8915922f_329_dldesign_0_cycle1_af2pred (protein)
chain: SAESQAKAEELLREAFKRITELADAAAKSGTEEELAKAKKEMEEIAEKVEKEAGPGAGELARNYLKTQLAAAKAAIAAAK
As to B21, the “binding in a display sort” value was “not found”.

B22: design_620_fbd04095-bef7-46a9-992d-f2cb8915922f_1337_dldesign_0_cycle1_af2pred (protein)
chain: ADAATQAAIDANAAQAERALAAARADPAALPYAQAAIRNLELIAAGASPETQARGLARAEALRAALAAARAAA
Take B22: the “binding in a display sort” value was “not found”.

B23: design_620_fbd04095-bef7-46a9-992d-f2cb8915922f_158_dldesign_0_cycle1_af2pred (protein)
chain: IDTQANLELAKKSFNAALAQARRFAKTDRQAALAALKSAEVYAEAAEAADPAAGEELRKKVEEARKEIEAA
B23: the “binding in a display sort” value is “not found”.

B24: design_620_fbd04095-bef7-46a9-992d-f2cb8915922f_1232_dldesign_0_cycle1_af2pred (protein)
chain: SERHQQLVDFMVAAGQVALTNLAGALRTAEIVARTDPAAAVEGAKKIRELAAKTTPEDAAKMNAVADHALAAAA
In the case of B24, the “binding in a display sort” value was “not found”.

B25: design_620_fbd04095-bef7-46a9-992d-f2cb8915922f_790_dldesign_0_cycle1_af2pred (protein)
chain: AKAKELAKKAEKALKAAKEAAKLKPEEAAAKANKELGKVLEAQKKAVEAGAPQEALDKINAVATEIAKIALEAAKAA
For the molecule B25, the “binding in a display sort” value is “not found”.

B26: design_619_5728adc2-0aea-404f-92dd-a4575c53f550_2058_dldesign_0_cycle1_af2pred (protein)
chain: AAVAQSQLQITQNLVAWALSQLTTYGPAQGATIAKAVRDLALAAGLPEAVADELAAGAAGTAAEAKAKGAQAVALAQAAVAA
In the case of B26, the “binding in a display sort” value is “not found”.

B27: design_620_fbd04095-bef7-46a9-992d-f2cb8915922f_328_dldesign_0_cycle1_af2pred (protein)
chain: DPKAQAQATAETLAKQAKKAATEALKLAKELGDKETAEKMKEIIKKVEELLEKAKKGTAEEAGAAALEILKLLSEARKELEKLKKKA
With B27, the “binding in a display sort” value is “not found”.

B28: design_619_5728adc2-0aea-404f-92dd-a4575c53f550_2217_dldesign_0_cycle1_af2pred (protein)
chain: DPAAALEKRTAAAMLAQAKAAVDADPALGRQRIANMEQLGKASPALAPYLLPAAEEARAYLAAKEAAAAA
For the molecule B28, the “binding in a display sort” value is “not found”.

B29: design_620_fbd04095-bef7-46a9-992d-f2cb8915922f_1420_dldesign_0_cycle1_af2pred (protein)
chain: KQKYVNAIKANAKNLELIAEGAAQVDPALAKEAKAAAEKAKAKAEEAKKSTAEEAAALRKEVQAALAALSRALIAAAA
For B29, the “binding in a display sort” value is “not found”.

B30: design_620_fbd04095-bef7-46a9-992d-f2cb8915922f_592_dldesign_0_cycle1_af2pred (protein)
chain: SMAEEAARAEKAAAFREQAEAILAQAQANAADAEKLQQLGQQAVELAEEAAALGDQEAAQAALRAAAQINALLVQAQ
Consider B30, for which the “binding in a display sort” value was “not found”.

B31: design_620_fbd04095-bef7-46a9-992d-f2cb8915922f_681_dldesign_0_cycle1_af2pred (protein)
chain: AAAEAAAAAAAAAAAAEAAARAARGREIMVRTVEAIVRQARASPDGLRLARIALRVAESAGDEEAIALARAALAELEAA
With B31, the “binding in a display sort” value is “not found”.

B32: design_620_fbd04095-bef7-46a9-992d-f2cb8915922f_347_dldesign_0_cycle1_af2pred (protein)
chain: DAVAAGQALLYAAKSQGYIGKAKKAVKEGKLEEAKEYAEKAEEYAKKSEEYAKQSGDAAVQAQAKKVQEQVKKTKEEVKKAE
With B32, the “binding in a display sort” value is “not found”.

B33: design_620_fbd04095-bef7-46a9-992d-f2cb8915922f_1723_dldesign_0_cycle1_af2pred (protein)
chain: SAAAQQAAWQTYVDAAAEMSKLRREALASGDPEVKEKAIEEIKALADKAAANPAAAAAAKLAGENMTAALTES
B33: the “binding in a display sort” value was “not found”.

B34: design_620_fbd04095-bef7-46a9-992d-f2cb8915922f_1150_dldesign_0_cycle1_af2pred (protein)
chain: MRERIEKVEKEAKEAYEATKKAAAAQGEAGKIIAAAADAALKRLEEAAKKAKEALEEGDLESAEKYLKEAEAQLETIKVLKESAE
With B34, the “binding in a display sort” value was “not found”.

B35: design_620_fbd04095-bef7-46a9-992d-f2cb8915922f_254_dldesign_0_cycle1_af2pred (protein)
chain: AERLRAAAERLEAAAAATPEAAEAALAEAAALAEEVAAEYPGLGQLILNTLRQAAGLSPEERARAVARQFRALADYL
Take B35: the “binding in a display sort” value is “not found”.

B36: design_620_fbd04095-bef7-46a9-992d-f2cb8915922f_77_dldesign_0_cycle1_af2pred (protein)
chain: DAVTAQIKALGAAGVAQARADPENAVAIASRTNAQIWGLILAAGADAAASAVALEATRANAEAVRETTAAAAAAAAAAAAAAAA
With B36, the “binding in a display sort” value was “not found”.

B37: design_620_fbd04095-bef7-46a9-992d-f2cb8915922f_1144_dldesign_0_cycle1_af2pred (protein)
chain: DPARQATINALIKAAAEAAKLGDTALSQAAVEAAVALASAKTQEELDAAQKEADAVLAAAAKRKAAAAAA
Turning to B37, the “binding in a display sort” value is “not found”.

B38: design_619_5728adc2-0aea-404f-92dd-a4575c53f550_2222_dldesign_0_cycle1_af2pred (protein)
chain: MENLEKAKELLEKAEAYVKAAAASDLATAQALLGQAVAAGQEAVELLKDSPIYPEVSRKVVELIRAGLAAVAAKA
As to B38, the “binding in a display sort” value is “not found”.
